Here are results for 45 molecules from PubChem BioAssay AID1851 (National Center for Advancing Translational Sciences (NCATS), 2009).

Where “and” joins values, the source holds several entries; their conditions need not be identical. Equal values may be shown once. The whole screen tested about 16,000 compounds, of which about 5,800 (36%) were called active. Roughly 23% stayed inconclusive and do not appear here. Calls come from the whole dose curve; as a rule, active = well fitted curve in the direction sought with a large enough effect; inconclusive = small, poorly fitted or top-dose-only effect, or effect the other way; inactive = no such curve, though single readings can be large or run the other way. The list shows a part of the results. Where a structure was tested more than once in an assay, its records may differ in their call.
% is set by controls: 0 for no effect and ±100 for the full control effect.

Sequence of Cytochrome P450 2C19 (Homo sapiens) (P33261 whole entry, looked up): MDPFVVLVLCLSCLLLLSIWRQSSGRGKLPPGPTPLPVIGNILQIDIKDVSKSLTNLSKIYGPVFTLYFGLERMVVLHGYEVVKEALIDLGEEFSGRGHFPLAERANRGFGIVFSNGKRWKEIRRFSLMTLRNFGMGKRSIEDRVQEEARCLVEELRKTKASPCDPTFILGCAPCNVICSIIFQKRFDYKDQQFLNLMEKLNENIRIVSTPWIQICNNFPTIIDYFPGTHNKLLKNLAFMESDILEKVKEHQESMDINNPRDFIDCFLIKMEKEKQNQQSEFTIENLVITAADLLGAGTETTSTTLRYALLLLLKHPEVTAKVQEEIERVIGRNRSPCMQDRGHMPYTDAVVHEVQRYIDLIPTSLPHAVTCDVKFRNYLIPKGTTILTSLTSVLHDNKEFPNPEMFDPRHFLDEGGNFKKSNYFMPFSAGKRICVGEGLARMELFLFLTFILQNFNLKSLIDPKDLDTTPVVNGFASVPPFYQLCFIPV

The assay addresses Cytochrome P450 2C19 (Homo sapiens) (UniProt P33261). The experiment in a line: Cytochrome panel assay with activity outcomes. Conditions: recombinant CYP, pro-luciferin dealkylation, luminescence, p450-cyp2c19; series mostly up to 57.1 µM; activity, negative = inhibition: at the top concentration.
For `CN1CCN(c2ncc3ncc(=O)n(C)c3n2)CC1`, the “activity, negative = inhibition” value is -10.5% (inactive).
Same read-out and setting: then `CC(C)(C)NC[C@H](O)c1ccccc1Cl`, with -21.7% (inactive).
Turning to `C[N+]1(C)[C@@H]2CC[C@H]1CC(OC(=O)c1c[nH]c3ccccc13)C2` (stereo not given in full), the “activity, negative = inhibition” value was 19.7% (inactive).
On the same count and under the same terms, then `CC(=O)N[C@@H]1CCSC1=O`, with 14.5% [at 25.6 µM] (inactive).
Consider `c1ccc(N2CCC3(CCNCC3)CC2)cc1`, for which the “activity, negative = inhibition” value is -25.2% (inactive).
The same measure, in the same setting: then `O=[N+]([O-])c1cc(O)c(O)c([N+](=O)[O-])c1`, with -35.3% (inactive).
`CCCc1cc2c(n1Cc1cccc(Cl)c1)C(C)C1CN(C(=O)c3ccccc3)C(C)(C(=O)OC)C21` (stereo not given): the AC50 is 15.8 µM (active).
As for `O=C(O)CN1C(=O)CN=C(c2ccccn2)c2cc(Cl)ccc21`, the activity, negative = inhibition is 33.4% [at 11.4 µM] (inactive).
As for `N[C@@H](Cc1cc(Br)c(O)c(Br)c1)C(=O)O`, the “activity, negative = inhibition” value is 11.6% [at 11.4 µM] (inactive).
As to `O=C1NCN(c2ccccc2)C12CCN(C[C@H]1COc3ccccc3O1)CC2`, the AC50 was 7.94 µM (active).
`O=C(O)[C@@H](O)[C@@H](O)[C@@H]1[O][Sb][O][C@@H]1CO`: the activity, negative = inhibition is 21.2% [at 11.4 µM] (inactive).
On the same count and under the same terms, then `COc1ccc(C[C@H]2c3cc(OC)c(OC)cc3CCN2C)cc1OC`, with -22.8% [at 25.6 µM] (inactive).
Still for that read-out and setting: as for `CC(=O)[C@]1(O)CC[C@@H]2[C@H]3C[C@@H](C)C4=CC(=O)CC[C@@]4(C)[C@H]3[C@@H](O)C[C@]21C`, the figure is -31.5% [at 11.4 µM] (inactive).
For the molecule `c1ccc2c(c1)-c1ccccc1C2N1CC2CCC(CC2)C1`, the activity, negative = inhibition is -44.5% [at 11.4 µM] (inactive).
The same measure, in the same setting: as for `CC1=C2[C@@H]3OC(=O)[C@@H](C)[C@@H]3CC[C@]2(C)C=CC1=O`, the figure is -26.3% [at 25.6 µM] (inactive).
For the molecule `C[C@@H](N)Cn1ccc2cc(F)c(Cl)cc21`, the “activity, negative = inhibition” value was -25.1% (inactive).
In the case of `CN1[C@@H]2CC[C@H]1CC(OC(=O)c1cc(Cl)cc(Cl)c1)C2` (stereo not given in full), the “activity, negative = inhibition” value is -36.3% (inactive).
`CC[C@@]1(O)C(=O)OCc2c1cc1n(c2=O)Cc2cc3c(NC(=O)CN)cccc3nc2-1`: the “activity, negative = inhibition” value was 11.8% [at 11.4 µM] (inactive).
For the molecule `CC(C)(C)CC(=O)NC(=S)Nc1ccccc1C(F)(F)F`, the AC50 was 3.16 µM (active).
With `c1cncc([C@@H]2CCCCN2)c1`, the AC50 result is “inactive and 2 µM (active)”.
In the case of `Cc1ccc(C2(c3ccc(C)c(O)c3C)CCN(C)CC2)c(C)c1O`, the activity, negative = inhibition was 2.67% [at 11.4 µM] (inactive).
For `O=C(Cc1ccc(Cl)c(Cl)c1)N1CCCC[C@H]1CN1CCCC1`, the AC50 entry was “inactive and 6.31 µM (active)”.
Turning to `N#CC(C#N)=Cc1cc(O)c(O)c(O)c1`, the “activity, negative = inhibition” value is -24.2% (inactive).
Still for that read-out and setting: as for `CNC(=O)Oc1ccc2c(c1)[C@@]1(C)CCN(C)[C@@H]1N2C`, the figure is 33.5% [at 25.6 µM] (inactive); as for `CC1(C)N(O)C(c2ccc(C(=O)O)cc2)=[N+]([O-])C1(C)C`, 17.1% (inactive); as for `C[C@H]1C(=O)O[C@@H]2CCN3CC=C(COC(=O)[C@@](C)(O)[C@@]1(C)O)[C@H]23`, 5.72% [at 25.6 µM] (inactive).
For `NC(=O)c1ccc(-c2nc(-c3ccc4c(c3)OCO4)c(-c3ccccn3)[nH]2)cc1`, the concentration at half-maximal activity (AC50) was 2.51 µM (active).
With `O=C(CN1CCCCC1)Nc1ccc(Br)cc1C(=O)c1ccccc1Cl`, the concentration at half-maximal activity (AC50) (usually the midpoint of the concentration-response curve, whichever way the signal moves) is 7.94 µM (active).
Consider `CCN1CCN(S(=O)(=O)c2ccc(Cl)nc2)CC1`, for which the “activity, negative = inhibition” value is -21.4% (inactive).
With `c1csc(CN2CC[C@@]3(CCCNC3)C2)n1`, the “activity, negative = inhibition” value was -36.5% (inactive).
Same read-out and setting: as for `COc1c2c(cc3c1OCO3)CCN(C)C2`, the figure is -28.1% [at 25.6 µM] (inactive).
With `CC1=C(O)C(=O)[C@H]2O[C@@H]2C1=O`, the AC50 was 0.158 µM (active).
Take `O=C(O)C[C@H]1NCc2cc3ccccc3nc21`: the activity, negative = inhibition was 22.2% [at 11.4 µM] (inactive).
Same read-out and setting: as for `CC[C@@H]1[C@@H]2C[C@H]3[C@H]4N(C)c5ccccc5[C@@]45C[C@@H]([C@@H]2[C@@H]5O)N3[C@H]1O`, the figure is 7.83% [at 25.6 µM] (inactive); as for `CC(C)(C)NC[C@H](O)c1cc(Cl)c(N)c(Cl)c1`, 29% [at 25.6 µM] (inactive); as for `CCC(=O)O[C@@](Cc1ccccc1)(c1ccccc1)[C@@H](C)CN(C)C`, 15.8% [at 25.6 µM] (inactive).
On to `CN(C)[C@H]1C(=O)C(C(N)=O)=C(O)[C@]2(O)C(=O)C3=C(O)c4c(O)cccc4[C@@](C)(O)[C@H]3C[C@@H]12`, for which the activity, negative = inhibition was 20.2% [at 25.6 µM] (inactive).
The same measure, in the same setting: as for `N=C(N)SCc1ccc(Cl)c2ccccc12` (tested in a mixture with another compound), the figure is -27.8% [at 11.4 µM] (inactive) and -26.6% [at 11.4 µM] (inactive).
On the same count and under the same terms, as for `CC(C)Oc1cccnc1N(C)C1CCN(Cc2ccccc2)CC1`, the figure is -43% (inactive).
Regarding `C=CCN1CC[C@]23c4c5ccc(O)c4O[C@@H]2/C(=N/NC(=O)c2ccccc2)CC[C@@]3(O)[C@H]1C5`, the “activity, negative = inhibition” value is -19.2% (inactive).
On the same count and under the same terms, then `NCc1cc(=O)[nH]o1`, with -23.7% (inactive).
On to `COC(=O)N1CCN(C(=O)Cc2ccc(Cl)c(Cl)c2)[C@H](CN2CCCC2)C1`, for which the AC50 entry is “inactive and 25.1 µM (active)”.
For `O=C(O)[C@H]1C[C@@H]1[C@H](NP(=O)(c1ccccc1)c1ccccc1)c1ccccc1`, the “activity, negative = inhibition” value is -17.6% (inactive).
Same read-out and setting: then `N[C@@H](CCCCP(=O)(O)O)C(=O)O`, with -26.8% (inactive); and `CC(C)[C@H](CO)Nc1nc(Nc2cccc(Cl)c2)c2ncn(C(C)C)c2n1`, with -35.5% (inactive).
